Source: PubChem BioAssay
An excerpt weighted towards active compounds, which were near 11% of everything screened.
USP30 inh: blocks human USP30 ubiquitin-rhodamine cleavage | Q70CQ3 | purified USP30, Ub-rhodamine cleavage fluorescence | inhibition, % at 25 µM | actives 5.3% (n = 47,000) | AID 1645860
USP17 block: inhibitors of human USP17 deubiquitinase. A8MUK1. purified USP17, Ub-rhodamine cleavage fluorescence, 3 h. inhibition, % at 50 µM. actives 6.5% (n = 47,000). AID 1645855
Target sequence (A8MUK1 whole entry, looked up): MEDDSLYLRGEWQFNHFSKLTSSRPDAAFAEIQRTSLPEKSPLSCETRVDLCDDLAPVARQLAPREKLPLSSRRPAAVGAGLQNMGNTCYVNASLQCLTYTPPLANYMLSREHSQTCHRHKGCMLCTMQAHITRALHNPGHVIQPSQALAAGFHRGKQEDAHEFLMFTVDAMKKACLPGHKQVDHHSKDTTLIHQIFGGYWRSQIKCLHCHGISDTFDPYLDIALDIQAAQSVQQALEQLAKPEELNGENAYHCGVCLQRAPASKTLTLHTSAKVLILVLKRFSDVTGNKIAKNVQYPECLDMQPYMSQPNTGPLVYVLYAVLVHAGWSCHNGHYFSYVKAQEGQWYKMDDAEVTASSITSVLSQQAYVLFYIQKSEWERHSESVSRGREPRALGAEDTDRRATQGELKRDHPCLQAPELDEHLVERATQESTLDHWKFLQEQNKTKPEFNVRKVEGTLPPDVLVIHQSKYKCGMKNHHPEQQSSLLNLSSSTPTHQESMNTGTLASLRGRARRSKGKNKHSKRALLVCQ
USP28 inh: blocks human USP28 ubiquitin-rhodamine cleavage. purified USP28, Ub-rhodamine cleavage fluorescence, 30 min. inhibition, % at 25 µM. actives 3% (n = 47,000)
Numbers without * were called inactive. Rule as the data show it: active = inhibition above about 30%; inactive = the rest.

What do the screens show for `CCN1CCCC1CN(Cc1cc2ccc(C)c(C)c2[nH]c1=O)C(=O)NCc1ccccc1` (configuration not stated)?
USP30 inh: -217; USP17 block: 7; USP28 inh: -36

What do the screens show for `O=C(OCC(=O)N1CCC(Cc2ccccc2)CC1)c1ccc2c(c1)S(=O)(=O)N=C1CCCCCN12`?
USP30 inh: 49*; USP17 block: 2; USP28 inh: 21

How did Cc1cc(-c2nnc(SCC(=O)N3CCCc4ccccc43)o2)no1 do in these assays?
USP30 inh: -92; USP17 block: 41*; USP28 inh: -29

What do the screens show for `Cc1cccc(NC(=O)CSc2nnc(N)n2-c2ccccc2)c1`?
USP30 inh: 20; USP17 block: 9; USP28 inh: 6

What do the screens show for `O=C(c1ccc(-c2ccc(F)cc2)o1)N1CCN(C(=O)C2CCCO2)CC1` (configuration not stated)?
USP30 inh: 0; USP17 block: 1; USP28 inh: 5

What do the screens show for `O=C(CSc1ncnc2c1oc1ccccc12)Nc1ccc2c(c1)OCCO2`?
USP30 inh: -16; USP17 block: 65*; USP28 inh: -1

What do the screens show for `COc1ccc(NC(=O)COC(=O)C2CC(=O)N(c3ccc(F)cc3)C2)cc1` (configuration not stated)?
USP30 inh: -2; USP17 block: -8; USP28 inh: 3

What do the screens show for `COc1ccc(Cl)cc1NC(=O)COC(=O)C(Cc1c[nH]c2ccccc12)NC(=O)c1ccccc1Cl` (configuration not stated)?
USP30 inh: 31*; USP17 block: 20; USP28 inh: 4

How did Cc1cc(C(=O)N2CCN(Cc3ccc(F)cc3)CC2)c2c(C)nn(C)c2n1 do in these assays?
USP30 inh: -18; USP17 block: -12; USP28 inh: -11

Results for CCC(C)NC(=O)c1cn(-c2cc(-c3nc(C4CC4)no3)ccn2)cn1 (configuration not stated) ?
USP30 inh: 3; USP17 block: 2; USP28 inh: 5

Results for CCC(=O)N1CCc2cc(S(=O)(=O)NCCC(=O)N3CCN(c4ccc(F)cc4)CC3)ccc21 ?
USP30 inh: 4; USP17 block: -9; USP28 inh: 2

Results for O=C(c1cccc(=O)[nH]1)N1C[C@@H](O)[C@H](N2CCc3ccccc3C2)C1 ?
USP17 block: 2

What do the screens show for `Cc1ccc(-c2onc3ccc(C(=O)NC4CCN(Cc5ccccc5)CC4)cc23)cc1`?
USP30 inh: -95; USP17 block: -7; USP28 inh: -54

What do the screens show for `O=C(CN(Cc1ccc(Cl)cc1)S(=O)(=O)c1ccc(Cl)cc1)N1CCOCC1`?
USP30 inh: 63*; USP17 block: 21; USP28 inh: 16

Results for CCN1CCN(C(=O)c2nnc(-c3ccc(S(=O)(=O)N4CCC(C)CC4)cc3)o2)CC1 ?
USP30 inh: 26; USP17 block: 6; USP28 inh: 4

What do the screens show for `N#Cc1cccc(S(=O)(=O)Nc2ccccc2Cc2ccccc2)c1`?
USP30 inh: 5; USP17 block: -7; USP28 inh: 10

How did Cc1nc2cc(-c3nccn3C)nn2c(N2CCCC2)c1C do in these assays?
USP30 inh: -19; USP17 block: -15; USP28 inh: 16

What do the screens show for `CCc1cccc2c(C(=O)COc3ccc(C#N)cc3)c[nH]c12`?
USP30 inh: 91*; USP17 block: 43*; USP28 inh: 71*

What do the screens show for `CSCCC(NC(=O)c1c(C)nn(Cc2ccccc2Cl)c1C)c1nc2ccccc2[nH]1` (configuration not stated)?
USP30 inh: -14; USP17 block: -6; USP28 inh: -5

Results for COc1ccc(C(CNC(=O)Cn2cnc3ccccc3c2=O)N(C)C)cc1 (configuration not stated) ?
USP30 inh: 14; USP17 block: 16; USP28 inh: 12

Results for c1ccc2cc(Sc3ncnc4c3oc3ccccc34)ccc2c1 ?
USP30 inh: 7; USP17 block: 5; USP28 inh: 0

Results for COC(=O)c1ccccc1NC(=O)c1sccc1Oc1ccc(F)cc1[N+](=O)[O-] ?
USP30 inh: 19; USP17 block: 12; USP28 inh: 7

What do the screens show for `O=C(Cn1cnc2sc(-c3ccccc3)cc2c1=O)N(Cc1ccccc1F)C1CC1`?
USP30 inh: 35*; USP17 block: 34*; USP28 inh: 31*

Results for COc1ccc(OC)c(CNC(=O)Cc2c(C)n[nH]c2C)c1 ?
USP30 inh: -9; USP17 block: -1; USP28 inh: -11

How did COc1ccc(OCC(=O)Nc2cc(F)c3nc(N4CCOCC4)ccc3c2)cc1 do in these assays?
USP30 inh: -65; USP17 block: 10; USP28 inh: 0

How did O=C(CC1CCCCC1)N1CCCC(c2nn(CCOc3ccccc3)c3nccnc23)C1 (configuration not stated) do in these assays?
USP30 inh: 35*; USP17 block: 26; USP28 inh: 23

How did c1ccc(-c2noc(-c3cc(-c4ccncc4)nc4ccccc34)n2)nc1 do in these assays?
USP30 inh: 14; USP17 block: 53*; USP28 inh: 22

What do the screens show for `CCS(=O)(=O)N1CCCC(c2nc(C)c3c(n2)N(Cc2ccc(F)cc2)C(=O)C3)C1` (configuration not stated)?
USP30 inh: -182; USP17 block: -6; USP28 inh: -20

What do the screens show for `Cc1cc2nc(N3CCOCC3)n(CC(=O)Nc3ccccc3)c(=O)c2n1C`?
USP30 inh: -12; USP17 block: 18; USP28 inh: -5

Results for CCOC(=O)c1c(C)oc2ncnc(Nc3ccc(OC)cc3)c12 ?
USP30 inh: 0; USP17 block: 6; USP28 inh: -4

What do the screens show for `O=C(Nc1ccc2c(c1)OCCO2)c1ccc(N2CCCCC2)nn1`?
USP30 inh: 2; USP17 block: 18; USP28 inh: 59*

How did COc1ccc(COC(=O)C2=C(C)NC(=O)CC2c2cccc([N+](=O)[O-])c2)cc1 (configuration not stated) do in these assays?
USP30 inh: 20; USP17 block: -5; USP28 inh: 86*

Results for O=C(c1ccc(S(=O)(=O)N2CCCCC2)cc1)c1nnc(-c2ccc(Cl)cc2)o1 ?
USP30 inh: 30*; USP17 block: 0; USP28 inh: 11

What do the screens show for `Cc1ccc(NC(=O)Cn2c(-n3nc(C)cc3C)nc3c(c2=O)CCC3)cc1`?
USP30 inh: -2; USP17 block: 14; USP28 inh: -12

How did Cc1ccc(-c2c[n+](CC(=O)N(c3ccccc3)C(C)C)c3n2CCC3)cc1 do in these assays?
USP30 inh: -14; USP17 block: -10; USP28 inh: 17

How did c1cncc(-c2cnc3sc(NCC4CC4)nn23)c1 do in these assays?
USP30 inh: 0; USP17 block: -11; USP28 inh: 5

How did COc1ccc2ncc3c(-c4ccc(C)cc4)nn(-c4ccc(F)cc4)c3c2c1 do in these assays?
USP30 inh: -12; USP17 block: 57*; USP28 inh: -14

What do the screens show for `O=c1c2cc([N+](=O)[O-])ccc2nc(CN2CCN(c3ccccn3)CC2)n1-c1ccccc1F`?
USP30 inh: 61*; USP17 block: 22; USP28 inh: 25

Results for N#Cc1ccc(C(=O)N2CCc3sccc3C2c2ccccc2)cc1 (configuration not stated) ?
USP30 inh: -5; USP17 block: -22; USP28 inh: 4
